The record followed here is the supplement of paper PMC8975748.

Structures can show the parent of a compound that is named as a salt.

The test system of the first test is Saccharomyces cerevisiae BY4741 SeMeCo community. Put plainly: z-score of prototroph abundance vs DMSO median; higher = larger share of this subpopulation than in DMSO controls. As to conditions: 10 µM; 24 h; SM minimal medium; subpopulation (auxotrophy): Prototroph. An outline of the steps: (§1)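 Subpopulation abundance was reported as a z-score against the median of vehicle wells. The Saccharomyces cerevisiae BY4741 community, carrying four plasmids that each restored one auxotrophy and encoded a distinct fluorescent protein, was grown 24 h in minimal SM medium in 384-well plates holding library drugs at 10 µM final. Cells were paraformaldehyde-fixed and imaged by automated confocal microscopy, with single-auxotroph fluorescent strains used for thresholds and autofluorescence correction.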
As for `C[C@]12CCC3=C4CCC(=O)C=C4CC[C@H]3[C@@H]1CC[C@@]2(O)CC#N` [Dienogest], the “z-score of prototroph abundance” value stood at 0.42.
Still for that read-out and setting: in the case of `C[N+]1(C)CCC(OC(=O)C(O)(c2ccccc2)C2CCCC2)C1` (stereo unspecified) [Glycopyrrolate] it was -0.59; in that of `NCC[C@H](O)C(=O)N[C@@H]1C[C@H](N)[C@@H](O[C@H]2O[C@H](CN)[C@@H](O)[C@H](O)[C@H]2O)[C@H](O)[C@H]1O[C@H]1O[C@H](CO)[C@@H](O)[C@H](N)[C@H]1O` [Amikacin disulfate], 0.25; in that of `CN1C2CCCC1CC(NC(=O)c1nn(C)c3ccccc13)C2` (stereo unspecified) [Granisetron], -0.04.
Still for that read-out and setting: to `CCCCCNC(=N)N/N=C/c1c[nH]c2ccc(OC)cc12` [Tegaserod Maleate] belongs -1.66; to `COc1ccc2cc3[n+](cc2c1OC)CCc1cc2c(cc1-3)OCO2` [Berberine Sulfate], -0.5.
The same measure, in the same setting: in the case of `CS(=O)(=O)Nc1ccc([N+](=O)[O-])cc1Oc1ccccc1` [Nimesulide] it was 0.12; in that of `COc1cc(O)c(C(=O)Nc2nc(C(=O)NCCN(C(C)C)C(C)C)cs2)cc1OC` [Acotiamide hydrochloride], -0.4.
For the molecule `C[C@H]1c2cccc(O)c2C(O)=C2C(=O)[C@]3(O)C(O)=C(C(N)=O)C(=O)[C@@H](N(C)C)[C@@H]3[C@@H](O)[C@@H]21` [Doxycycline monohydrate], the “z-score of prototroph abundance” value was 0.75.
On the same count and under the same terms, in the case of `COC(=O)C1=C(C)NC(C)=C(C(=O)OC(C)(C)CN(C)CCC(c2ccccc2)c2ccccc2)C1c1cccc([N+](=O)[O-])c1` (stereo unspecified) [Lercanidipine hydrochloride] it was -0.42; in that of `CC(c1cc2ccccc2s1)N(O)C(N)=O` (stereo unspecified) [Zileuton], 0.05.
Same read-out and setting: in the case of `O=c1ccn(C2CC(O)C(CO)O2)c(=O)[nH]1` (stereo unspecified) [2-deoxyuridine] it was 0.08.
For `Nc1nc2[nH]cc(CCc3ccc(C(=O)N[C@@H](CCC(=O)O)C(=O)O)cc3)c2c(=O)[nH]1` [Pemetrexed Disodium Hydrate], the “z-score of prototroph abundance” value was 3.18.

Another test shares this test system. Put plainly: z-score of subpopulation abundance vs DMSO median, subpopulation auxotrophic for L; higher = larger share of this subpopulation than in DMSO controls. The conditions noted are these: 10 µM; 24 h; SM minimal medium; subpopulation (auxotrophy): L. An outline of the steps: as §1
Take `C[C@]12CCC3=C4CCC(=O)C=C4CC[C@H]3[C@@H]1CC[C@@]2(O)CC#N` [Dienogest]: the “z-score of subpopulation abundance” value was found to be 0.12.
The same measure, in the same setting: to `NCC[C@H](O)C(=O)N[C@@H]1C[C@H](N)[C@@H](O[C@H]2O[C@H](CN)[C@@H](O)[C@H](O)[C@H]2O)[C@H](O)[C@H]1O[C@H]1O[C@H](CO)[C@@H](O)[C@H](N)[C@H]1O` [Amikacin disulfate] belongs 0.46; to `CN1C2CCCC1CC(NC(=O)c1nn(C)c3ccccc13)C2` (stereo unspecified) [Granisetron], -0.54; to `CCCCCNC(=N)N/N=C/c1c[nH]c2ccc(OC)cc12` [Tegaserod Maleate], 2.04.
The same measure, in the same setting: in the case of `CS(=O)(=O)Nc1ccc([N+](=O)[O-])cc1Oc1ccccc1` [Nimesulide] it was 0.65.
Same read-out and setting: in the case of `COc1cc(O)c(C(=O)Nc2nc(C(=O)NCCN(C(C)C)C(C)C)cs2)cc1OC` [Acotiamide hydrochloride] it was -0.26; in that of `O=c1ccn(C2CC(O)C(CO)O2)c(=O)[nH]1` (stereo unspecified) [2-deoxyuridine], 1.75.
Take `Nc1nc2[nH]cc(CCc3ccc(C(=O)N[C@@H](CCC(=O)O)C(=O)O)cc3)c2c(=O)[nH]1` [Pemetrexed Disodium Hydrate]: the “z-score of subpopulation abundance” value turned out to be 3.26.
